# Laboratory results published in the supplement of paper PMC4466140.
# Key:
# Assay in all cases: SPOT peptide array binding signal intensity (averaged, normalized) (arbitrary units (background-subtracted, floor 0; scale differs between SH3 domains)); higher = stronger binding of the SH3 domain to the peptide
# [1] = target: AgAbp1
# Method: (§1)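 GST-tagged SH3 domains from S. cerevisiae (Sc), A. gossypii (Ag), C. albicans (Ca) and S. pombe (Sp) were incubated at 10 ug/ml overnight at 4 C on cellulose SPOT membranes carrying 292 synthetic 15-mer peptides mined from the S. cerevisiae proteome (cysteines replaced by serines). Binding was detected with anti-GST antibody, HRP secondary and chemiluminescence, quantified with Genespotter, and reported as normalized spot intensities averaged over biological replicates.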
# [2] = target: AgBbc1
# Method: as §1
# [3] = target: AgBem1-D1
# Method: as §1
# [4] = target: AgBzz1-D1
# Method: as §1
# [5] = target: AgBzz1-D2
# Method: as §1
# [6] = target: AgCyk3
# Method: as §1
# [7] = target: AgFus1
# Method: as §1
# [8] = target: AgHof1
# Method: as §1
# [9] = target: AgHse1
# Method: as §1
# [10] = target: AgLsb1
# Method: as §1
# [11] = target: AgLsb4
# Method: as §1
# [12] = target: AgMyo5
# Method: as §1
# [13] = target: AgNbp2
# Method: as §1
# [14] = target: AgRvs167
# Method: as §1
# [15] = target: AgSho1
# Method: as §1
# [16] = target: AgSla1-D1-D2
# Method: as §1
# [17] = target: AgSla1-D3
# Method: as §1
# [18] = target: CaAbp1-D1
# Method: as §1
# [19] = target: CaAbp1-D2
# Method: as §1
# [20] = target: CaBbc1
# Method: as §1
# [21] = target: CaBem1-D1
# Method: as §1
# [22] = target: CaBzz1-D1
# Method: as §1
# [23] = target: CaBzz1-D2
# Method: as §1
# [24] = target: CaCyk3
# Method: as §1
# [25] = target: CaFus1
# Method: as §1
# [26] = target: CaHof1
# Method: as §1
# [27] = target: CaHse1
# Method: as §1
# [28] = target: CaLsb1
# Method: as §1
# [29] = target: CaLsb4
# Method: as §1
# [30] = target: CaMyo5
# Method: as §1
# [31] = target: CaNbp2
# Method: as §1
# [32] = target: CaRvs167
# Method: as §1
# [33] = target: CaRvs167-3
# Method: as §1
# [34] = target: CaSho1
# Method: as §1
# [35] = target: CaSla1-D1-D2
# Method: as §1
# [36] = target: CaSla1-D3
# Method: as §1
# [37] = target: ScAbp1
# Method: as §1
# [38] = target: ScBbc1
# Method: as §1
# [39] = target: ScBem1-D1
# Method: as §1
# [40] = target: ScBzz1-D1
# Method: as §1
# [41] = target: ScBzz1-D2
# Method: as §1
# [42] = target: ScCyk3
# Method: as §1
# [43] = target: ScFus1
# Method: as §1
# [44] = target: ScHof1
# Method: as §1
# [45] = target: ScHse1
# Method: as §1
# [46] = target: ScLsb1
# Method: as §1
# [47] = target: ScLsb2
# Method: as §1
# [48] = target: ScLsb3
# Method: as §1
# [49] = target: ScLsb4
# Method: as §1
# [50] = target: ScMyo3
# Method: as §1
# [51] = target: ScMyo5
# Method: as §1
# [52] = target: ScNbp2
# Method: as §1
# [53] = target: ScPex13
# Method: as §1
# [54] = target: ScRvs167
# Method: as §1
# [55] = target: ScSho1
# Method: as §1
# [56] = target: ScSla1-D1-D2
# Method: as §1
# [57] = target: ScSla1-D3
# Method: as §1
# [58] = target: SpAbp1-D1
# Method: as §1
# [59] = target: SpBbc1
# Method: as §1
# [60] = target: SpBzz1-D1
# Method: as §1
# [61] = target: SpBzz1-D2
# Method: as §1
# [62] = target: SpCyk3
# Method: as §1
# [63] = target: SpHof1
# Method: as §1
# [64] = target: SpHof1-2
# Method: as §1
# [65] = target: SpHof1-3
# Method: as §1
# [66] = target: SpHse1
# Method: as §1
# [67] = target: SpLsb1
# Method: as §1
# [68] = target: SpLsb4
# Method: as §1
# [69] = target: SpMyo1
# Method: as §1
# [70] = target: SpNbp2
# Method: as §1
# [71] = target: SpPex13
# Method: as §1
# [72] = target: SpRvs167
# Method: as §1
# [73] = target: SpSla1-D1-D2
# Method: as §1
# [74] = target: SpSla1-D3
# Method: as §1
binder,measurement,setting,value
SKAKRPKFLLDLQIK,SPOT peptide array binding signal intensity,[1],32.5
same,SPOT peptide array binding signal intensity,[2],2
same,SPOT peptide array binding signal intensity,[3],60
same,SPOT peptide array binding signal intensity,[4],38
same,SPOT peptide array binding signal intensity,[5],29.5
same,SPOT peptide array binding signal intensity,[6],10
same,SPOT peptide array binding signal intensity,[7],152
same,SPOT peptide array binding signal intensity,[8],16.5
same,SPOT peptide array binding signal intensity,[9],154
same,SPOT peptide array binding signal intensity,[10],2.75
same,SPOT peptide array binding signal intensity,[11],16
same,SPOT peptide array binding signal intensity,[12],0.25
same,SPOT peptide array binding signal intensity,[13],11
same,SPOT peptide array binding signal intensity,[14],3.33
same,SPOT peptide array binding signal intensity,[15],15
same,SPOT peptide array binding signal intensity,[16],214
same,SPOT peptide array binding signal intensity,[17],5.5
same,SPOT peptide array binding signal intensity,[18],502
same,SPOT peptide array binding signal intensity,[19],337
same,SPOT peptide array binding signal intensity,[20],80.8
same,SPOT peptide array binding signal intensity,[21],13.5
same,SPOT peptide array binding signal intensity,[22],110
same,SPOT peptide array binding signal intensity,[23],127
same,SPOT peptide array binding signal intensity,[24],19
same,SPOT peptide array binding signal intensity,[25],510
same,SPOT peptide array binding signal intensity,[26],0.5
same,SPOT peptide array binding signal intensity,[27],≤ 0
same,SPOT peptide array binding signal intensity,[28],≤ 0
same,SPOT peptide array binding signal intensity,[29],3.5
same,SPOT peptide array binding signal intensity,[30],2
same,SPOT peptide array binding signal intensity,[31],72
same,SPOT peptide array binding signal intensity,[32],1.67
same,SPOT peptide array binding signal intensity,[33],40.8
same,SPOT peptide array binding signal intensity,[34],148
same,SPOT peptide array binding signal intensity,[35],11
same,SPOT peptide array binding signal intensity,[36],≤ 0
same,SPOT peptide array binding signal intensity,[37],19
same,SPOT peptide array binding signal intensity,[38],3.5
same,SPOT peptide array binding signal intensity,[39],9
same,SPOT peptide array binding signal intensity,[40],33
same,SPOT peptide array binding signal intensity,[41],24
same,SPOT peptide array binding signal intensity,[42],51
same,SPOT peptide array binding signal intensity,[43],268
same,SPOT peptide array binding signal intensity,[44],≤ 0
same,SPOT peptide array binding signal intensity,[45],486
same,SPOT peptide array binding signal intensity,[46],≤ 0
same,SPOT peptide array binding signal intensity,[47],≤ 0
same,SPOT peptide array binding signal intensity,[48],6
same,SPOT peptide array binding signal intensity,[49],2
same,SPOT peptide array binding signal intensity,[50],1.5
same,SPOT peptide array binding signal intensity,[51],1
same,SPOT peptide array binding signal intensity,[52],62
same,SPOT peptide array binding signal intensity,[53],4.25
same,SPOT peptide array binding signal intensity,[54],1.67
same,SPOT peptide array binding signal intensity,[55],398
same,SPOT peptide array binding signal intensity,[56],27
same,SPOT peptide array binding signal intensity,[57],5
same,SPOT peptide array binding signal intensity,[58],171
same,SPOT peptide array binding signal intensity,[59],1.75
same,SPOT peptide array binding signal intensity,[60],346
YRRKSIPFAPHQITA,SPOT peptide array binding signal intensity,[31],161
same,SPOT peptide array binding signal intensity,[32],15.7
same,SPOT peptide array binding signal intensity,[33],18.5
same,SPOT peptide array binding signal intensity,[34],70
same,SPOT peptide array binding signal intensity,[35],118
same,SPOT peptide array binding signal intensity,[36],2.5
same,SPOT peptide array binding signal intensity,[37],53
same,SPOT peptide array binding signal intensity,[38],9.25
same,SPOT peptide array binding signal intensity,[39],29.5
same,SPOT peptide array binding signal intensity,[40],66
same,SPOT peptide array binding signal intensity,[41],90
same,SPOT peptide array binding signal intensity,[42],10
same,SPOT peptide array binding signal intensity,[43],89
same,SPOT peptide array binding signal intensity,[44],3.5
same,SPOT peptide array binding signal intensity,[45],380
same,SPOT peptide array binding signal intensity,[46],0.25
same,SPOT peptide array binding signal intensity,[47],25
same,SPOT peptide array binding signal intensity,[48],20
same,SPOT peptide array binding signal intensity,[49],6
same,SPOT peptide array binding signal intensity,[50],0.5
same,SPOT peptide array binding signal intensity,[51],6
same,SPOT peptide array binding signal intensity,[52],160
same,SPOT peptide array binding signal intensity,[53],185
same,SPOT peptide array binding signal intensity,[54],33.3
same,SPOT peptide array binding signal intensity,[55],145
same,SPOT peptide array binding signal intensity,[56],166
same,SPOT peptide array binding signal intensity,[57],4.25
same,SPOT peptide array binding signal intensity,[58],99
same,SPOT peptide array binding signal intensity,[59],2
same,SPOT peptide array binding signal intensity,[60],189
same,SPOT peptide array binding signal intensity,[61],0.5
same,SPOT peptide array binding signal intensity,[62],≤ 0
same,SPOT peptide array binding signal intensity,[63],25.8
same,SPOT peptide array binding signal intensity,[64],1.5
same,SPOT peptide array binding signal intensity,[65],106
same,SPOT peptide array binding signal intensity,[66],88.2
same,SPOT peptide array binding signal intensity,[67],4.5
same,SPOT peptide array binding signal intensity,[68],48
same,SPOT peptide array binding signal intensity,[69],5.5
same,SPOT peptide array binding signal intensity,[70],64
same,SPOT peptide array binding signal intensity,[71],19
same,SPOT peptide array binding signal intensity,[72],6.33
same,SPOT peptide array binding signal intensity,[73],≤ 0
same,SPOT peptide array binding signal intensity,[74],11
